# From PubChem BioAssay (NCATS)
# Where “and” joins values, the source holds several entries; their conditions need not be identical. Equal values may be shown once. Records with an inconclusive call do not appear. Where a structure was tested more than once in an assay, its records may differ in their call. Calls of active or inactive are those of the source. Calls follow the shape of the dose curve; as a rule, active = well fitted inhibition curve with a large enough effect; inconclusive = small, poorly fitted or top-dose-only effect; inactive = no such curve, though single readings can be large or run the other way.
# Target: Cytochrome P450 2D6 (Homo sapiens) (UniProt P10635)
# Test: qHTS Assay for Inhibitors and Substrates of Cytochrome P450 2D6 (AID 891); also: nearly all actives have a fitted effect of over 60% in size
# Conditions: recombinant CYP2D6, luciferin-ME EGE luminescence; series mostly up to 57.1 µM; activity change, negative = inhibition: at the top concentration
# Description: NIH Molecular Libraries Screening Centers Network [MLSCN]
# NIH Chemical Genomics Center [NCGC]
# The P450 gene superfamily is involved in the metabolism and clearance of xenobiotics. This assay used human CYP2D6 to measure the demethylation of ethylene glycol ester of luciferin 6' methyl ether (Luciferin-ME EGE; […]) to luciferin. The luciferin is then measured by luminescence after the addition of a luciferase detection reagent. Luciferin-ME EGE concentration in the assay was equal to its Km for CYP2D6. Inhibitors and some substrates limit the production of luciferin, and decrease measured luminescence.
# NCGC Assay Protocol Summary:
# Two uL of enzyme and substrate mix (final concentrations: 5nM CYP2D6, 30uM Luciferin-ME EGE, 100mM KPO4) were dispensed into a white, solid bottom 1536-well microtiter plate. 23nL of compound was transferred by a pin tool. The plate was incubated at room temperature for 10 min. Two uL of an NADPH regeneration solution (Promega supplied reagent) was dispensed and the reaction was allowed to continue for 60 min at room temperature. Then the reaction was stopped by reconstituted luciferin detection buffer. After another 20 min of incubation the plate was read on the ViewLux (Perkin Elmer) at 60 sec exposure and 2x2 binning. This protocol was carried out with Promega-Glo reagents and further information can be found at http://www.promega.com/tbs/tb325/tb325.pdf. Data were normalized to the to AC100 inhibition (1.43 uM quinidine).
# Keywords: P450, CYP2D6, Luciferase, MLSMR, MLSCN, NIH Roadmap, qHTS, NCGC
# % is scaled to controls: 0 for no effect and ±100 for the full control effect; potency is read from the fitted curve at half-maximal effect.
# Cytochrome P450 2D6 (Homo sapiens), sequence (P10635 whole entry, looked up): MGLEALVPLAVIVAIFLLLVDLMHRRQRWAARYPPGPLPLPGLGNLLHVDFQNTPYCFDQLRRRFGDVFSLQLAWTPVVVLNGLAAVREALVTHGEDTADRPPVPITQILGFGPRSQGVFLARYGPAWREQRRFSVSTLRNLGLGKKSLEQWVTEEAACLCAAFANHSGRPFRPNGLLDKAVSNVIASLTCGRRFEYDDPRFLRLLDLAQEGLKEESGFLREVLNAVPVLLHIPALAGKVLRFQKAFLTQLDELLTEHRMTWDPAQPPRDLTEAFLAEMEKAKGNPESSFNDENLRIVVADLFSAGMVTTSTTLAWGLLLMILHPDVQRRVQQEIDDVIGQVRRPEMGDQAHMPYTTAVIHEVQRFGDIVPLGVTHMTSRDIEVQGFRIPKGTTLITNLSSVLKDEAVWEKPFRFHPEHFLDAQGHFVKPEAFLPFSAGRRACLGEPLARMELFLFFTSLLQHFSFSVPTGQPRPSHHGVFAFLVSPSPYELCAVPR
Structure (SMILES),"activity change, negative = inhibition",Potency,outcome
O=C(O)c1cccnc1Nc1cccc(C(F)(F)F)c1,4.8% (inactive),–,–
CC1(C)C(=O)N(CCN2CCC(C(=O)c3ccc(F)cc3)CC2)c2ccccc21,–,1.26 µM (active),–
CC(=O)Nc1ccc(O)cc1,–,–,inactive
O=C1c2ccccc2-c2n[nH]c3cccc1c23,–,inactive and 398 nM (active),–
C[C@H](Cc1ccc(O)c(O)c1)[C@@H](C)Cc1ccc(O)c(O)c1,–,25.1 µM (active),–
Oc1ccc(-c2nc(-c3ccc(F)cc3)c(-c3ccncc3)[nH]2)cc1,–,12.6 µM (active) and 5.01 µM (active),–
O=c1c(O)c(-c2ccc(O)cc2O)oc2cc(O)cc(O)c12,-1.82% (inactive),–,–
Cc1nc2n(c(=O)c1CCN1CCC(c3noc4cc(F)ccc34)CC1)CCCC2,–,7.94 µM (active),–
NC(=NCc1ccccc1)NC(=O)c1nc(Cl)c(N)nc1N,–,5.01 µM (active),–
CC1(C)NC(=O)N(c2ccc([N+](=O)[O-])c(C(F)(F)F)c2)C1=O,2.77% (inactive),–,–
CN1CCC(=C2c3ccccc3CCc3sccc32)CC1,–,1.26 µM (active),–
O=c1c(O)c(-c2cc(O)c(O)c(O)c2)oc2cc(O)cc(O)c12,-15% (inactive),–,–
Cc1cc(O)c2c(c1)C(=O)c1cc(O)cc(O)c1C2=O,–,31.6 µM (active),–
O=C1NC(=O)C(c2ccccc2[N+](=O)[O-])=C1Nc1ccc(O)c(Cl)c1,-15% (inactive),–,–
